# Rows were chosen to be rich in hits. Some 1.3% of all compounds tested hit in one or more screens of this group.
# Efflux pump inh – inhibitors of Candida efflux pumps in yeast, primary screen, S. cerevisiae, Nile Red, multiplex | S. cerevisiae Candida pump triplex | inhibition, % at 10 µM | actives 0.44% (n = 330,000);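 active = plate passing quality check with inhibition over a set limit, or well fluorescence over plate mean plus 4 SD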;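 note: Nile Red retained in pooled yeast measured as flow cytometry median fluorescence; 0% = buffer negative control and 100% = Enniatin B positive control; higher means more Nile Red kept so more efflux inhibition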
# CIT2 TOR yeast – modulators of CIT2-GFP expression in yeast, primary screen, S. cerevisiae, GFP fusion, multiplex flow cytometry, MLPCN library | actives 0.065% (n = 320,000) | S. cerevisiae CIT2-GFP strain, 3 h; 100 means same as DMSO wells | GFP response vs DMSO, % at 10 µM;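 active = GFP response relative to DMSO above a set limit, near the screen mean plus 3 SD, cut at about 150% in these data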;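 note: ratio of well median GFP fluorescence to mean of DMSO wells on the plate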
# AGP1-GFP MLPCN – modulators of AGP1-GFP expression in yeast TOR pathway, primary screen, cell-based, multiplex flow cytometry, S. cerevisiae, MLPCN library. GFP response vs DMSO, % at 10 µM. actives 0.02% (n = 320,000). 3 h; GFP as percent of DMSO wells. AID 2066, 2009;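 active = GFP response relative to DMSO above a set limit, near screen average plus 3 SD, cut at about 150% in these data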;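 note: median GFP channel fluorescence of the gated AGP1 strain per well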
# LAP4 TOR yeast – modulators of LAP4-GFP expression in yeast, primary screen, S. cerevisiae, multiplex flow cytometry, MLPCN library; actives 0.34% (n = 320,000); GFP response vs DMSO, % at 10 µM; 3 h; median GFP as percent of DMSO wells;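 active = GFP response vs DMSO above a set limit, about the screen mean plus 3 SD, cut at about 150% in these data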
# MEP2-GFP yeast – modulators of MEP2-GFP levels in yeast, primary screen, S. cerevisiae, multiplex flow cytometry, MLPCN library. GFP response vs DMSO, % at 10 µM. actives 0.51% (n = 330,000). S. cerevisiae MEP2-GFP strain, 3 h; 100% = DMSO control level;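 active = GFP response versus DMSO above a set limit, roughly screen mean plus 3 SD, cut at about 180% in these data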;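 note: median GFP fluorescence of the barcode-gated MEP2-GFP cells per well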
# RPL19A-GFP yeast – RPL19A-GFP expression modulators in yeast, primary screen, cell-based, S. cerevisiae, multiplex flow cytometry, MLPCN | S. cerevisiae RPL19A-GFP strain, 3 h; hits give low values | percent response vs DMSO, % at 10 µM | actives 0.3% (n = 330,000);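 active = percent response vs DMSO below 50%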;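 note: median channel GFP fluorescence of the barcoded RPL19A-GFP strain; ratio of sample median GFP to plate DMSO average so 100% = DMSO; lower means less RPL19A-GFP as with rapamycin TOR inhibition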
# Yeast cmpd fluor – compound fluorescence in yeast efflux pump counter-screen; shares compounds with Efflux pump inh; S. cerevisiae AD/pABC3, flow cytometry; fluorescence ratio to DMSO, % at 10 µM; actives 4% (n = 1,700); AID 588517;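 active = fluorescence ratio to DMSO above its plate's cutoff, the plate mean ratio plus 5 SD, cut at about 210% in these data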;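 note: unstained yeast with no Nile Red so the signal is compound autofluorescence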
# CaMdr1 efflux inh – inhibitors of Candida albicans Mdr1 efflux, confirmation, flow cytometry, singleplex, Cherry Pick1 set | inhibition, % at 10 µM | actives 1% (n = 1,700) | S. cerevisiae AD/CaMDR1, Nile Red efflux | shares compounds with Efflux pump inh | AID 588518, 2011; in the data active = inhibition above about 26%;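 note: 0% = DMSO vehicle and 100% = reference inhibitor; higher means more Nile Red retained so more efflux inhibition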
# CaCdr2 efflux inh – inhibitors of Candida albicans Cdr2 efflux pump, confirmation, S. cerevisiae AD/CaCDR2, flow cytometry, cherry pick 1, singleplex; Nile Red retention; Nile Red retention ratio vs DMSO, % at 10 µM; shares compounds with Efflux pump inh; actives 4% (n = 1,700); AID 588520, 2011; in the data active = Nile Red retention ratio vs DMSO above about 190%;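 note: higher ratio means more blocking of Cdr2 efflux of the dye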
# Cdr1 pump inh – inhibitors of Candida albicans Cdr1 efflux pump, confirmation, S. cerevisiae AD/CaCDR1, flow cytometry, cherry pick 1, singleplex; shares compounds with Efflux pump inh; Nile Red efflux; inhibition, % at 10 µM; actives 1% (n = 1,700); AID 588522, 2011;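 active = inhibition above the screen-wide mean plus twice its standard deviation, cut at about 32% in these data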
# Active calls of the source: *; ? = inconclusive; / = not tested or not shown; [ ] = dose if it differs, or a comment.
SMILES,Efflux pump inh,CIT2 TOR yeast,AGP1-GFP MLPCN,LAP4 TOR yeast,MEP2-GFP yeast,RPL19A-GFP yeast,Yeast cmpd fluor,CaMdr1 efflux inh,CaCdr2 efflux inh,Cdr1 pump inh
Cc1ccc([N+](=O)[O-])cc1S(=O)(=O)Nc1cccc(-c2ccc(N3CCCC3)nn2)c1,0.4*,103,111,101,100,100,100,0,89,0
CCOC(=O)C1(Cc2ccccc2)CCN(C2Cc3ccccc3C2)CC1,0,99,111,95,107,109,/,/,/,/
O=c1oc2ccccc2c2c1C(c1ccc(Cl)cc1)Nc1ccc3ccccc3c1-2 (stereo not given),1.0*,?,71,91,159,39*[may fluoresce violet],103,0,114,0
Cn1c(Cc2ccccc2)nnc1SCC(=O)Nc1ccc(N2CCOCC2)cc1,1.3*,93,99,86,99,101,106,0,112,0
O=C(CSc1ccccc1F)Nc1ccc(N2CCOCC2)cc1,0.8*,95,101,98,96,98,117,1,112,0
CCOC(=O)N1CCN(C(=S)NC(=O)c2ccc(F)c(F)c2)CC1,1.6*,111,104,106,100,95,95,0,104,0
Clc1nc(Nc2ccccc2)nc(Nc2ccccc2)n1,11*,90,89,98,95,97,101,0,104,0
COc1ccc(OC)c(/C=C2\NC(=O)NC2=O)c1,0,100,96,91,108,107,/,/,/,/
CCCn1c(C)cc(/C=C(\C#N)C(=O)OCC(=O)NC(=O)NC(C)(C)C)c1C,0,104,103,108,103,99,/,/,/,/
COc1ccc(/C=C/C(=O)Nc2cc(S(=O)(=O)N3CCCCC3)ccc2N2CCCCC2)cc1OC,0,112,106,93,103,103,/,/,/,/
O=C(NC(Cc1ccccc1)C(=O)O)/C(=C\c1ccc(F)cc1)NC(=O)c1ccco1 (stereo not given),0,104,108,96,102,105,/,/,/,/
O=C(CSc1nnc(Cc2cccs2)n1-c1ccccc1)Nc1ccc2c(c1)OCCO2,0,94,/,91,88,88,126,2,112,1
CCCCN1C(N)=NC[C@H]1Cc1ccc(O)cc1,0,91,97,97,103,97,99,0,101,0
CCn1c(O)c(N=NC(=O)CNc2ccc(C)cc2)c2ccccc21,0,97,102,97,95,103,/,/,/,/
CCOc1ccc(CN2C(=O)c3ccccc3C2=O)cc1C(=O)N1CCC(C(N)=O)CC1,0,96,98,92,101,108,/,/,/,/
CCSc1cc(N2CCOCC2)nc(-c2ccc(Cl)cc2)n1,0,83,94,106,100,92,103,0,96,0
Cc1ccc(-n2c(Cc3cccs3)nnc2SCC(=O)Nc2ccc(F)c(F)c2)cc1,0,123,117,112,109,/,100,0,95,0
CCOc1cc2[nH]c(=S)n(CCC(=O)NCc3ccc(OC)cc3)c(=O)c2cc1OCC,0.4*,99,95,95,98,98,102,0,127,0
O=S(=O)(Nc1ccc(-c2ccc(N3CCOCC3)nn2)cc1)c1ccc(Cl)c(Cl)c1,0.8*,96,98,97,101,98,102,0,114,0
CCCCN1C(N)=NC[C@@H]1Cc1ccc(O)cc1,0,106,117,97,105,106,98,0,105,0
O=C1NC(=S)S/C1=C\c1ccc(SCc2ccco2)o1,4.7*,79,76,119,94,95,125,0,157,0
O=C(Nc1ccc(Cl)cn1)Nc1ccc(Cl)cn1,0,101,103,103,98,104,/,/,/,/
NC(=O)c1c(NC(=O)c2ccccc2)sc2c1CCC2,0,94,85,93,97,96,/,/,/,/
O=C(O)CC(NCc1ccco1)C(=O)OCC1CCCO1 (stereo not given),0.7*,93,88,88,101,103,104,0,94,0
COc1ccc(-n2ncc3c2CC(C)(C)CC3NC(=O)c2cnc(C)cn2)cc1 (stereo not given),0,104,97,93,97,96,105,0,96,0
SMILES,Efflux pump inh,CIT2 TOR yeast,AGP1-GFP MLPCN,LAP4 TOR yeast,MEP2-GFP yeast,RPL19A-GFP yeast,Yeast cmpd fluor,CaMdr1 efflux inh,CaCdr2 efflux inh,Cdr1 pump inh
COc1cccc(C(=O)N2CCN(C(=O)c3cccc(F)c3)CC2)c1,0,93,94,95,98,95,/,/,/,/
CC(C)(CNc1ccc([N+](=O)[O-])cc1Cl)N1CCOCC1,0,111,103,100,104,100,/,/,/,/
CC(C)Sc1cc(N2CCOCC2)nc(-c2ccccc2)n1,0,95,88,110,122,96,106,0,108,0
Cc1cc(NC(=O)C2C3C(=O)N(Cc4ccc(Cl)cc4)C(C(=O)NCc4ccccc4)C34C=CC2(C)O4)no1 (stereo not given),0,97,100,103,101,100,/,/,/,/
Cc1ccc(C(=O)N2CCC3(CC2)Oc2ccc(F)cc2C(=O)C32CC(c3ccc(Cl)cc3)=NO2)s1 (stereo not given),0,89,96,93,93,96,/,/,/,/
O=[N+]([O-])c1cccc(-c2nc3ccccc3s/c2=N/O)c1,0.7*,75,69,132,88,82,116,0,116,0
CCN1C(=O)[C@H]2[C@@H](c3ccc(C)cc3)N3C(=O)N(c4ccccc4)C(=O)[C@@]3(CC)[C@H]2C1=O,0,82,94,104,100,106,/,/,/,/
COC(=O)C1=C(O)/C(=C\c2ccc(OCC(=O)Nc3ccc(OC)cc3)cc2)N=C1C,0,97,92,101,106,103,/,/,/,/

# Screening data as filed in PubChem.
